{
  "source": "PubChem BioAssay (NCATS)",
  "note": "“And” between values parts separate entries of the source, which are not always exact repeats. Equal values may be shown once. Results filed as inconclusive are left out. The source made the active and inactive calls. Calls come from the whole dose curve; as a rule, active = well fitted activation curve with a large enough effect; inconclusive = small, poorly fitted or top-dose-only effect; inactive = no such curve, though single readings can be large or run the other way. Potency is the fitted concentration of half-maximal effect.",
  "data": [
    {"molecular_target": "Cellular tumor antigen p53 (Homo sapiens) (UniProt P04637)", "sequence (P04637 whole entry, looked up)": "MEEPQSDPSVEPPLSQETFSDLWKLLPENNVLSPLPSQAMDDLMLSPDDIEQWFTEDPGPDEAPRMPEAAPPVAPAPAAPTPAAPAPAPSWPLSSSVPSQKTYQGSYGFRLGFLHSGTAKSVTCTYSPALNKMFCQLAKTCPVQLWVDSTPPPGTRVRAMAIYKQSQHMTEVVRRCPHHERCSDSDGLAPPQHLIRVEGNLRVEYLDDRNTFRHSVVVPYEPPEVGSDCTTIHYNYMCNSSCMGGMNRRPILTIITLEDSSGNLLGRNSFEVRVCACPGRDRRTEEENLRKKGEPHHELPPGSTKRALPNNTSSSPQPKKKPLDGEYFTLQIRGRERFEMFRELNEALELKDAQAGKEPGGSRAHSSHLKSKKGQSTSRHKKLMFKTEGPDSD", "test": "Primary qHTS for small molecule compounds that upregulate eGFP-tagged delta133p53alpha (in N-terminal) cells. (AID 2060322); note: nearly all actives have a fitted effect of over 75% in size;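 for activation: series mostly up to about 56 µM; 0% = DMSO vehicle and 100% = reference activator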", "details": "NCI-H358 eGFP-delta133p53alpha fluorescence, 24 h; activation: stronger effect = higher value", "how_it_was_run": "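NCI-H358 cells pre-induced 24 h with 10 ng/ml doxycycline to express N-terminal eGFP-delta133p53alpha, then dosed 24 h at 37C without doxycycline; fixed, Hoechst-stained, GFP intensity by laser scanning cytometry, normalized to DMSO (0%) and 57.5 uM 5-azacytidine (100%).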", "values": [
      {"compound": "NC(=O)c1ccc(I)c([N+](=O)[O-])c1", "activation": "13.8% (inactive)"},
      {"compound": "O=C(/C=C/N1C[C@H]2C[C@@H]1CN2c1ccccn1)c1ccccc1O", "activation": "21.2% (inactive)"},
      {"compound": "Cc1cc([C@@H](C)Nc2ccccc2C(=O)O)c2nc(N3CCOCC3)cc(=O)n2c1", "activation": "14.9% (inactive)"},
      {"compound": "C[C@@H]1C(=O)O[C@H]2CC34[C@H]5C[C@@H](C(C)(C)C)C36[C@H](OC(=O)[C@@H]6O)O[C@@]4(C(=O)O5)[C@]21O", "note": "(stereo partly drawn)", "activation": "14% (inactive)"},
      {"compound": "COc1ccc(C(=O)CC(=O)c2ccc(C(C)(C)C)cc2)cc1", "activation": "-17.5% (inactive) and -8.43% (inactive)"},
      {"compound": "Cc1ccc(NC(=O)c2cccc(N(C)C)c2)cc1NC(=O)c1ccc(O)cc1", "activation": "-4.71% (inactive)"},
      {"compound": "NC(=O)c1ccc(-c2nc(-c3ccc4c(c3)OCCO4)c(-c3ccccn3)[nH]2)cc1", "activation": "-1.5% (inactive)"},
      {"compound": "CC(C)(C)c1cc(C(C)(C)C)c(NC(=O)c2c[nH]c3ccccc3c2=O)cc1O", "activation": "27.3% (inactive)"},
      {"compound": "CSc1cccc(Nc2ncc3cc(-c4c(Cl)cccc4Cl)c(=O)n(C)c3n2)c1", "activation": "-0.477% (inactive)"},
      {"compound": "CO[C@@H](C(=O)N1Cc2[nH]nc(NC(=O)c3ccc(N4CCN(C)CC4)cc3)c2C1)c1ccccc1", "activation": "20.9% (inactive)"},
      {"compound": "COC(=O)C[C@](O)(CCCC(C)(C)O)C(=O)O[C@@H]1C(OC)=C[C@]23CCCN2CCc2cc4c(cc2[C@H]13)OCO4", "activation": "-1.17% (inactive)"},
      {"compound": "CC[C@H](NC(C)C)[C@H](O)c1ccc(O)c2[nH]c(=O)ccc12", "activation": "-13% (inactive) and -16.9% (inactive)"},
      {"compound": "Oc1cccc(-c2nc(N3CCOCC3)c3oc4ncccc4c3n2)c1", "activation": "27.8% (inactive)"},
      {"compound": "CCCCCCOC(=O)NC(=N)c1ccc(NCc2nc3cc(C(=O)N(CCC(=O)OCC)c4ccccn4)ccc3n2C)cc1", "activation": "-36.8% (inactive)"},
      {"compound": "COc1ccccc1C(=O)Nc1cc2c(cc1N1CCCCC1)n(C)c(=O)n2C", "activation": "-12.3% (inactive)"},
      {"compound": "Cc1cc(NC(=O)Nc2ccc(N(C)C)cc2)c2cc(F)cc(F)c2n1", "activation": "-0.105% (inactive)"},
      {"compound": "CN1CCN(c2ncc(-c3cc(Cl)cc(Cl)c3Cl)c(N)n2)CC1", "activation": "4.6% (inactive)"},
      {"compound": "COc1ccc(-c2ccc3c(N4CCOCC4)nc(N4C[C@@H](C)O[C@@H](C)C4)nc3n2)cc1CO", "Potency": "21.7 µM (active)"},
      {"compound": "COc1ccc(C[C@@H](C)[C@@H](C)Cc2ccc(OC)c(OC)c2)cc1OC", "activation": "11.5% (inactive)"},
      {"compound": "CCOC(=O)c1c(C)n(C)c2ccc(O)cc12", "activation": "6.69% (inactive) and -7.58% (inactive)"},
      {"compound": "N=C(N)c1ccc2cc(OC(=O)c3ccc(N=C(N)N)cc3)ccc2c1", "activation": "-10.5% (inactive)"},
      {"compound": "O=C(Nc1nnc(-c2ccco2)o1)c1cc(-c2ccccc2)nc2ccccc12", "activation": "-15% (inactive)"},
      {"compound": "COc1cccc([C@@H](C)NCCCc2ccccc2Cl)c1", "activation": "-21.4% (inactive)"},
      {"compound": "Nc1nccc(-c2ccc3noc(-c4ccc(Cl)cc4)c3c2)n1", "Potency": "34.3 µM (active)"},
      {"compound": "Cn1c(=O)c(F)c(Nc2ccc(I)cc2F)c2c(=O)n(C[C@@H](O)CO)cnc21", "activation": "15.6% (inactive)"},
      {"compound": "CCCCCCCN(CC)CCCC(O)c1ccc(NS(C)(=O)=O)cc1", "note": "(stereo not drawn)", "activation": "5.18% (inactive)"},
      {"compound": "CC(=O)Oc1cc2c(s1)CCN(C(C(=O)C1CC1)c1ccccc1F)C2", "note": "(stereo not drawn)", "activation": "29.4% (inactive)"},
      {"compound": "COC(c1ccccc1)(c1ccccc1)[C@H](Oc1nc(C)cc(C)n1)C(=O)O", "activation": "-19.8% (inactive) and -2.24% (inactive)"}
    ]}
  ]
}
